# Source: PubChem BioAssay AID1851 (National Center for Advancing Translational Sciences (NCATS), 2009)
# Several values for one entry are separate records, joined by “and”; a condition that tells them apart may be missing. Equal values may be shown once. Screen size: about 16,000 compounds; about 5,700 (36%) were called active. Another 24% or so got no clear call; they are omitted. The list shows a part of the results. Values without a mark were called inactive. Calls follow the shape of the dose curve; as a rule, active = well fitted curve in the direction sought with a large enough effect; inconclusive = small, poorly fitted or top-dose-only effect, or effect the other way; inactive = no such curve, though single readings can be large or run the other way.
# Target: Cytochrome P450 1A2 (Homo sapiens) (UniProt P05177)
# Sequence (P05177 whole entry, looked up): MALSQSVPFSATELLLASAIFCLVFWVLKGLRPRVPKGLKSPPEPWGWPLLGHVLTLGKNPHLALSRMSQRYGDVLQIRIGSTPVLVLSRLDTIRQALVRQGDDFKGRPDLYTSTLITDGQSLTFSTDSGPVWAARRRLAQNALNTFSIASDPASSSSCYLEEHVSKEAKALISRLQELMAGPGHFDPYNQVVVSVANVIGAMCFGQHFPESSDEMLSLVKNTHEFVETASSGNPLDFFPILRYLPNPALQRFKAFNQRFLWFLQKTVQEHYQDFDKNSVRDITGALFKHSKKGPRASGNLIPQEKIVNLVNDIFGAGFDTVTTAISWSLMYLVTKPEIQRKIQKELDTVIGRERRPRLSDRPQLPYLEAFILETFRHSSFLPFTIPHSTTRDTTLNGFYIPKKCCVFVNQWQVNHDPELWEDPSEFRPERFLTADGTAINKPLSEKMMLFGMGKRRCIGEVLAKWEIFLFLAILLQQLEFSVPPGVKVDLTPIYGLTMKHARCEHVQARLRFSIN
# Test: Cytochrome panel assay with activity outcomes
# Settings: recombinant CYP, pro-luciferin dealkylation, luminescence, p450-cyp1a2; series mostly up to 57.1 µM
# % is scaled to controls: 0 for no effect and ±100 for the full control effect.
SMILES,"activity, negative = inhibition",AC50
Nc1nnnn1/N=C\c1ccc(Cl)c([N+](=O)[O-])c1,,5.01 µM (active)
CCNc1ncc2nc(-c3cn(C)c4ccccc34)c(=O)n(Cc3cccs3)c2n1,,6.31 µM (active)
CCCCCC(=O)Nc1cc2[nH]c(=O)cc(COC)c2cc1C,,inactive
c1ccc(CSc2nnc([C@@H]3CCCN3)o2)cc1,,25.1 µM (active)
COc1ccc(-c2nn3cnnc3s2)cc1OC,,20 µM (active)
COc1ccc(O)c(/C=N/NC(=O)c2ccc(OCc3cccc(Br)c3)cc2)c1,,11.2 µM (active)
Cc1ccccc1C(C(=O)NC1CCCC1)N(C(=O)Cc1cccs1)c1ccc2c(c1)OCCO2 (stereo unspecified),,inactive
CC(C)=CCC/C(C)=C/CO/N=C1/C[C@@H](O)[C@@H](O)[C@@H]2[C@@H]3C(=O)N(C[C@@H]4CCCO4)C(=O)[C@H]3CC[C@@H]12,-6.43% [at 11.4 µM],
COc1ccc(CNc2cc(-c3ccoc3)ncn2)c(OC)c1,,15.8 µM (active)
COc1ccc(CNC(=O)c2csc(Cc3ccc(OC)cc3)n2)cc1,,14.1 µM (active)
Cc1noc(C)c1-c1cc(Nc2ccc(F)cc2)ncn1,,0.501 µM (active)
CNc1cc(-c2ccccc2C(F)(F)F)ncn1,,15.8 µM (active)
CCSC[C@@H](N)C(=O)O,-1.61% [at 2.29 µM],
Clc1ccc(-c2nnc(CCc3ccccc3)o2)c(Cl)c1,,0.708 µM (active)
c1ccc(-c2nccc(-c3ccc(-n4cnc5ccccc54)cc3)n2)nc1,,10 µM (active)
CCCCCCCCCCCCCCC[C@H](O)[C@H](N)CO,,inactive
C[C@@H](c1ccccc1)N1C(=O)[C@H]2[C@H]3[C@H](O)[C@H](O)C/C(=N/OCc4ccccc4)[C@H]3CC[C@@H]2C1=O,-3.77% [at 11.4 µM],
CCCOc1cc(N)ccc1C(=O)OCCN(CC)CC,,12.6 µM (active)
CCCS(=O)(=O)N1CCCC(C(=O)NCCCN2CCN(c3ccc(F)cc3)CC2)C1 (stereo unspecified),,inactive
CSCCC(NC=C1C(=O)OC(C)(C)OC1=O)C(=O)O (stereo unspecified),,inactive
Cc1ccc(NC(=O)c2ccc(CSc3nnc(-c4ccncc4)n3C)cc2)cc1,,inactive

SMILES,"activity, negative = inhibition",AC50
O=C(NC1CCCc2ccccc21)c1ccc(=O)[nH]c1 (stereo unspecified),,inactive
CCOC(=O)c1sc(NC(C)=O)nc1-c1ccccc1,,2.82 µM (active)
CCCCC1CCC(c2nc(-c3ccccn3)no2)CC1 (stereo unspecified),,28.2 µM (active)
Cc1cc(C)n(Cc2ccc(NC(=O)c3ccc(COc4ccccc4Br)cc3)cc2)n1,,inactive
COc1cccc([C@@H]2Oc3ccc(OC)cc3/C(=N/O[C@@H](C)CN3CCCCc4nc(C)c(C)cc43)[C@@H]2O)c1,-8.62% [at 11.4 µM],
COc1ccc2[nH]cc(CCNc3ncncc3-c3ccccc3OC)c2c1,,2.51 µM (active)
O=C(O)/C=C\C(=O)Nc1ncn[nH]1,-8.55% [at 11.4 µM],
CCCCCOc1ccc(OC(=O)c2ccncc2)cc1,,12.6 µM (active)
COc1ccc(N2C(=O)CC(S/C(N)=N/N=C(\C)c3cccs3)C2=O)cc1 (stereo unspecified),,2.51 µM (active)
OC[C@@H](O)COc1cccc2ccccc12,,0.631 µM (active)
COc1ccc(C(=O)NC(=S)NC(C)C)cc1Br,,3.16 µM (active)
FC(F)(F)c1ccccc1-c1ccc2ncnc(N3CCOCC3)c2c1,,0.251 µM (active)
CCN1CCc2c(sc(N)c2C(N)=O)C1,,inactive
Nc1c(-c2cccs2)cnn1-c1nc(-c2ccc(Cl)cc2Cl)cs1,,1.26 µM (active)
Nc1cc(Cl)ccc1Oc1ccc(Cl)cc1,,0.398 µM (active)
O=C(NCCCn1ccnc1)c1ccc(Br)c(S(=O)(=O)N2CCOCC2)c1,,1.78 µM (active)
COc1ncc2nc(-c3cccs3)c(=O)n(-c3ccccc3)c2n1,,2 µM (active)
CCCCn1c(SCC(=O)N2CCCC2)nc2c1c(=O)n(C)c(=O)n2C,,inactive
NCCNS(=O)(=O)c1cccc2cnccc12,,inactive
CC1=NNC(=O)C1CCC(=O)N/N=C\c1ccccc1[N+](=O)[O-] (stereo unspecified),,inactive
CNc1ncnc2c1ncn2[C@@H]1O[C@H](CO)[C@@H](O)[C@@H]1O,13.3% [at 25.6 µM],

SMILES,"activity, negative = inhibition",AC50
Cc1nc(NC(=O)c2ccccc2)sc1-c1csc(Nc2ccc(Cl)cc2Cl)n1,,inactive
c1ccc(-c2nc3ccccn3c2NCc2ccc3c(c2)OCO3)cc1,,1.78 µM (active)
FC(F)(F)c1ccccc1-c1cc(NCc2ccccc2)ncn1,,12.6 µM (active)
COC(=O)[C@@]1(Cc2ccc(F)cc2)[C@H]2c3cc(C(=O)N4CCCC4)n(CCCNc4ncc(C(F)(F)F)cc4Cl)c3C[C@H]2CN1C(=O)c1ccccc1,,inactive
COc1ccc(C2CC(C(F)(F)F)n3nc(C(=O)N(C)Cc4cn(C)nc4C)c(Cl)c3N2)cc1 (stereo unspecified),,inactive
CCCCNc1ccc(C(=O)OCCOCCOCCOCCOCCOCCOCCOCCOCCOC)cc1,3.14% [at 25.6 µM],
CCCCN1C(=O)C(NC(=O)CC(C)C)(C(F)(F)F)C2=C1CC(C)(C)CC2=O (stereo unspecified),,inactive
O=C(NCCc1c[nH]c2ccccc12)C1CCN(c2nnc(N3CCCC3=O)s2)CC1,,20 µM (active)
O=C(Nc1ccccc1[N+](=O)[O-])C1C(c2ccccc2)=C1c1ccccc1,,inactive
c1cncc(CNc2ncnc3ccc(-c4ccoc4)cc23)c1,,0.316 µM (active)
CC[C@@H]1OC(=O)[C@H](C)[C@H](O[C@@H]2C[C@](C)(OC)[C@H](O)[C@H](C)O2)[C@H](C)[C@H](O[C@@H]2O[C@@H](C)C[C@@H](N(C)C)[C@@H]2O)[C@](C)(O)C[C@H](C)[C@@H]2N[C@H](COCCOC)O[C@H]([C@@H]2C)[C@]1(C)O,-13% [at 25.6 µM],
COc1ccc(-n2c(=O)c(-c3ccccc3)nc3cnc(N4CCNCC4)nc32)cc1,,15.8 µM (active)
CCN1C(=O)[C@H]2[C@H]3[C@H](O)[C@H](O)C/C(=N/OCC[C@H]4C=C[C@H](OC(C)=O)[C@@H](COC(C)=O)O4)[C@@H]3CC[C@@H]2C1=O,-1.02% [at 11.4 µM],
COc1ccccc1CN1CCC2(CC1)CCN(C(=O)c1cccn1C)CC2,,inactive
COc1ccccc1CNc1ccnc(-c2c(C)noc2C)n1,,0.398 µM (active)
CCn1c(CSCc2ccc(C)cc2)nnc1SCC(=O)NCc1ccccc1,,inactive
COC(=O)c1cc2c(ccn2-c2ccc(F)cc2)n1C(C)C,,1 µM (active)
O=S(=O)(c1ccccc1)N1CCC2(CC1)CN(Cc1nccs1)C2,,inactive
c1ccc2nc(C3=NCCN3)ccc2c1,,5.01 µM (active) and 794 nM (active)
